Drawing on PubChem BioAssay (NCI), this text covers growth for seven compounds.

Compounds without any hit were thinned out: in the full panel of roughly 83,000, 20% have a hit.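 A percent growth of 40 corresponds to 60% growth inhibition; 0 means no net growth; -100 means all cells died. Active threshold: below 10.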 Values without a mark were called inactive. Activity calls are given as the source filed them.

What all share (test): NCI-60 one-dose screen, 48 h (100 = growth as untreated, 0 = no growth, -100 = all killed)
Common to all, as to settings: 10 µM unless noted

Assay [1] relates to NCI-H23 lung.
Assay [2] deals with NCI-H226 lung.
Assay [3] has as its system NCI-H322M lung.
For assay [4], the system named is HOP-62 NSCLC.
In assay [5] the test system is NCI-H460 lung.
Assay [6] relates to HOP-92 NSCLC.
Assay [7] has as its system NCI-H522 lung.
Assay [8] concerns A549/ATCC NSCLC.
Assay [9] has as its system 786-0 renal.
Assay [10] concerns COLO 205 colon.
For assay [11], the system named is DU-145 prostate.
Assay [12] has as its system K-562 leukemia.
For assay [13], the system named is MALME-3M melanoma.
Assay [14] concerns MDA-MB-231 breast.
For assay [15], the system named is RXF 393 renal.
Assay [16] deals with SF-268 CNS.
Assay [17] has as its system SF-295 CNS.
In assay [18] the test system is SF-539 CNS.
For assay [19], the system named is UACC-257 melanoma.
The test system of assay [20] is M14 melanoma.

On to `CCCCCCC12CCC(=O)N1CCc1cncn12` (stereo not given), for which the growth in [1] is 108%; in [2], 99.8%; in assay [3] it was 109%; in assay [4] it was 100%; in assay [5], 105%; in assay [6], 113%. Also, the growth is 90% in [7]; 95.3% in assay [8]; 112% in assay [9]; 106% in [10]; 109% in assay [11]; 100% in [12]. In addition, the growth in [13] was 120%; in [14], 110%; in [15] it was 92.4%; in assay [16], 120%; in assay [17], 105%; in assay [18], 106%. Moreover, the growth in assay [19] was 101%; in assay [20], 113%.

Regarding `NC(=O)c1c(NC(=O)c2ccc3ccccc3c2)sc2c1CCC(=O)C2`, the growth in assay [1] was 35.4%; in assay [2], 91.8%; in assay [3] it was 94.9%; in assay [4], 99.9%; in assay [5], 92.6%; in [6] it was 83.6%. Further, the growth in assay [7] was 10.5%; in assay [8] it was 95.5%; in assay [9] it was 99.6%; in assay [10], 58.4%; in assay [11] it was 94.4%; in [12] it was 14.6%. In addition, the growth in [13] was 91.1%; in assay [14] it was 67.5%; in [15], 60.7%; in assay [16] it was 31.4%; in assay [17] it was 93.4%; in assay [18], 25.4%. For the same compound, the values for the growth in [19] and in assay [20] were 91.6% and 37.4%, respectively.

Turning to `CN(C)CC1CCC(CN(C)C)C1=O` (stereo not given), the growth in assay [1] was 114%; in assay [2], 101%; in assay [3], 110%; in [4], 106%; in assay [5], 111%; in assay [6], 100%. The growth was 95.3% in [7]; 110% in [8]; 102% in [9]; 103% in assay [10]; 115% in [11]; 4.34% (active) in [12]. Moreover, the growth was 115% in [13]; 117% in assay [14]; 123% in assay [15]; 108% in assay [16]; 133% in [17]; 109% in assay [18]. The growth in [19] was 109%; in assay [20] it was 108%.

Regarding `CCCCCN1C(=O)/C(=c2\sc3n(c2=O)C2C(NN=3)N(CC)C(=O)N2CC)c2ccccc21` (stereo not given), the growth in assay [1] was 12.1%; in assay [2], 9.26% (active); in [3] it was 21.2%; in assay [4], 9.45% (active); in [5] it was -74.6% (active); in assay [6] it was 3.79% (active). In addition, the growth in assay [7] is -28% (active); in assay [8], -85% (active); in [9], -61.6% (active); in assay [10], 0.959% (active); in assay [11], -67.1% (active); in [12], -71.9% (active). For the same compound, the growth in assay [13] was -32.4% (active); in assay [14], -30.8% (active); in assay [15] it was -28.9% (active); in assay [16], -2.82% (active); in assay [17], -24.8% (active); in [18], -90.2% (active). For the same compound, the results for the growth in [19] and in assay [20] were 31.5% and -9.92% (active), respectively.

Turning to `COc1ccc(C(=O)N2c3ccccc3Sc3ccccc32)c(OC)c1`, the growth in assay [1] is 38%; in assay [2], 31.3%; in assay [3] it was 62.2%; in assay [4], 48.4%; in assay [5] it was 9.97% (active); in [6] it was 31.3%. Besides, the growth in assay [7] was -9.67% (active); in [8], 30.6%; in assay [9] it was 28.6%; in [10] it was -11.4% (active); in assay [11] it was 9.99% (active); in assay [12], 10.5%. Moreover, the growth in assay [13] is 66.9%; in assay [14] it was 38.4%; in assay [15], -0.69% (active); in [16] it was 36.6%; in assay [17], 11.6%; in assay [18], -18.8% (active). Besides, the growth was 77% in assay [19] and -9.55% (active) in assay [20].

On to `N#Cc1ccc(O)c(C2=NCC(c3cccc(Oc4ccccc4)c3)O2)c1` (stereo not given), for which the growth in [1] is 41.1%; in assay [2] it was 45.2%; in assay [3] it was 41.7%; in assay [4], 2.94% (active); in assay [5], 4.55% (active); in assay [6] it was 36.8%. In addition, the growth in assay [7] is -11.9% (active); in assay [8], -0.648% (active); in [9], 26.4%; in [10] it was 14.7%; in assay [11] it was 39.4%; in [12], 7.33% (active). The growth in assay [13] was 37.3%; in [14], 24.6%; in [15], 61.8%; in [16] it was 23.1%; in assay [17], 30.9%; in assay [18], 23.6%. In addition, the growth in assay [19] is 6.96% (active); in [20] it was -4.77% (active).

Take `CN1CCN(C(=O)c2ccc(NC(=O)c3cc4c(nn3)NCCN4Cc3cc(Cl)ccc3Cl)cc2)CC1`: the growth in assay [1] was 74.3%; in [2], 36.8%; in [3], 95.8%; in assay [4] it was 82.3%; in [5], 53.4%; in assay [6] it was 67.2%. The growth was 36.1% in [7]; 55.2% in [8]; 75.2% in assay [9]; 71.1% in [10]; 88.2% in assay [11]; 6.45% (active) in [12]. Further, the growth was 73.8% in assay [13]; 82.2% in [14]; 64.2% in assay [15]; 58.9% in assay [16]; 67.6% in [17]; 52.3% in [18]. For the same compound, the growth in [19] is 101%; in assay [20], 72.6%.
